Results taken from PubChem BioAssay AID1469 (National Center for Advancing Translational Sciences (NCATS), 2008).
Out of some 280,000 compounds screened, about 180 (0.064%) were called active. Calls come from the whole dose curve; as a rule, active = well fitted inhibition curve with a large enough effect; inconclusive = small, poorly fitted or top-dose-only effect, or effect the other way; inactive = flat fitted curve, though single readings scatter. The list comes from a sample in which actives are over-represented; it also holds similar structures and randomly drawn compounds. A call without a number means that no potency is given here.

These compounds were tested against Thyroid hormone receptor beta (Homo sapiens) (UniProt P10828) (assay: qHTS for Inhibitors of the Interaction of Thyroid Hormone Receptor and Steroid Receptor Coregulator 2). Conditions: TRbeta-SRC2 peptide binding, fluorescence polarization, receptor liganded with 1 µM T3; series mostly up to 106 µM.
Thyroid hormone receptor beta (Homo sapiens), sequence (P10828 whole entry, looked up, the tested form may be a part): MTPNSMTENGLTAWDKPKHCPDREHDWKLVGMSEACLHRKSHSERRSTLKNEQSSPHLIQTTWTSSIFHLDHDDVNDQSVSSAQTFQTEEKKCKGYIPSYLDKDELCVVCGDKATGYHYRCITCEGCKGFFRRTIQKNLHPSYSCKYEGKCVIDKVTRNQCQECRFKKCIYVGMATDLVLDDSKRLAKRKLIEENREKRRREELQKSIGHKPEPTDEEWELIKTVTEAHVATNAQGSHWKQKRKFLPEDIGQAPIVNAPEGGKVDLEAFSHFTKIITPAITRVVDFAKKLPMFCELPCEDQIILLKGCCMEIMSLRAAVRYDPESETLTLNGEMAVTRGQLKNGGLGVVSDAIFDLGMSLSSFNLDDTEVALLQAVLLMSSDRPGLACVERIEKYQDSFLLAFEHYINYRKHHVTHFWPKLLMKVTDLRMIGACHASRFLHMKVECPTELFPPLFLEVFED
In short: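 Each compound concentration gave % activity, normalized to unbound and bound Texas Red SRC2 controls, from polarization read after 5 hr ambient incubation with T3-loaded human TRb LBD.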
Note: nearly all actives have a fitted effect of over 50% in size.
Potency is the fitted concentration of half-maximal effect.

Row | SMILES | Potency
1 | O=C(Nc1cc(Cl)cc(Cl)c1)c1ccc2c(c1)N(Cc1cccc(Cl)c1)C(=O)c1ccccc1S2=O (stereo not given) | inactive
2 | CCOc1ccc(C(=O)/C=C/c2cn(CC(O)CN3CCCCCC3)c3ccccc23)cc1 (stereo not given) | inactive
3 | O=S(=O)(c1ccc2nc(NCc3ccccc3Cl)ccc2c1)N1CCCCC1 | inactive
4 | Cc1ccc(S(=O)(=O)c2nc(-c3cccs3)oc2N2CCCCC2)cc1 | inactive
5 | CCOC(=O)c1c(N)sc(C(C)=O)c1C | inactive
6 | CCOc1ccc(CNC(=O)c2ccc(CS(=O)c3ccccc3)o2)cc1 (stereo not given) | inactive
7 | CC1(C)C(=O)N(Br)C(=O)N1Br | inactive
8 | CC(C)Cn1c(-c2ccc(S(=O)(=O)N3CCOCC3)cc2)csc1=Nc1cc(Cl)ccc1Cl | inactive
9 | Cc1ccc(OCC(=O)Nc2ccc(Cl)c(-c3nc4ccccc4[nH]3)c2)cc1C | inactive
10 | Cc1ccccc1OCc1ccc(-c2nc(C#N)c(N3CCCCC3)o2)o1 | inactive
11 | COc1ccc(N2CCN(C(=O)C3CCCN(C(=O)c4cc5sccc5n4C)C3)CC2)cc1 (stereo not given) | inactive
12 | COc1ccc(N=C(C)c2sc3ccccc3c2O)cc1 | inactive
13 | Cc1ccc(O)c(NC(=O)CCS(=O)(=O)c2nc(-c3ccc4c(c3)OCO4)cc(C(F)(F)F)n2)c1 | inactive
14 | Cc1cccc(N2CCN(c3ccc(C(=O)O)cc3NC(=O)c3ccccc3F)CC2C)c1 (stereo not given) | inactive
15 | CC(=O)c1ccc(NC(=O)CSc2c(C(C)C)cnc3c2c(=O)n(C)c(=O)n3C)cc1 | inactive
16 | COc1ccc(CCNC(=O)CCCCn2c(=O)c3ccccc3n(Cc3ccccc3)c2=O)cc1OC | inactive
17 | CC(=O)Nc1ccc2nc(SCCOc3cc(C)cc(C)c3)sc2c1 | inactive
18 | CC1(C)C(=O)N(Cl)C(=O)N1Cl | inactive
19 | Cc1cccc(Cn2c(SCc3ccc(C(=O)N4CCC(C)CC4)cc3)nc3ccncc32)c1 | inactive
20 | CCOCCCNC(=O)c1ccc2nc(CCc3ccccc3)oc2c1 | inactive
21 | CC(=O)N(CCN(C(C)=O)C(C)=O)C(C)=O | inactive
22 | CN1CCN(c2oc(-c3ccc(COc4ccc(Cl)cc4)o3)nc2C#N)CC1 | inactive
23 | CCc1c(C(=O)O)c(=O)cnn1-c1ccc(Cl)cc1 | inactive
24 | CCN(CC)S(=O)(=O)c1nnc(NC(=O)COc2ccccc2Cl)s1 | inactive
25 | CCc1ccc(NC(=O)c2sc3nc4c(cc3c2N)CN(CC)CC4)cc1 | inactive

Row | SMILES | Potency
26 | Cc1cc(C)cc(NC(=O)CSc2oc(-c3ccccc3)nc2S(=O)(=O)c2ccc(Cl)cc2)c1 | inactive
27 | COc1ccc2c(c1)Cc1sc(NC(=O)c3ccccc3Br)nc1-2 | inactive
28 | CN(C)c1ccc(N/C=C/C(=O)C(F)(F)F)cc1 | 44.7 µM (active)
29 | CCOc1ccc(OCC)c(NC(=O)CN(c2ccc(C)cc2)S(=O)(=O)c2c(C)n[nH]c2C)c1 | inactive
30 | COc1ccccc1Nc1c2c(nc3ccc(NC(=O)/C=C/c4cc(OC)c(OC)c(OC)c4)cc13)CCCC2 | inactive
31 | CCCOc1ccc(N/C=C/C(=O)C(C)(C)C)cc1 | inactive
32 | CCOc1ccc(C2C(=O)N(C3CCCCC3)CC(=O)N2CCC2=CCCCC2)cc1OC (stereo not given) | inactive
33 | C[Si](C)(C)N[Si](C)(C)C | inactive
34 | Oc1ccc(N=Cc2sc3ccccc3c2Cl)cc1 | 14.1 µM (active)
35 | CCOc1cccc2sc(N3CCN(C(=O)C4CC4)CC3)nc12 | inactive
36 | COc1ccc(CC(=O)Nc2nnc3n2CCS3)cc1OC | inactive
37 | COC(=O)CC1Oc2ccccc2-n2cc(-c3ccccc3)nc21 (stereo not given) | inactive
38 | Cc1cccc(CC(=O)Nc2cccc(-c3cn4cccnc4n3)c2)c1 | inactive
39 | CC(=O)Nc1ccc(NC(=O)c2cc3sccc3n2Cc2ccc(F)cc2)cc1 | inactive
40 | Cc1ccc2nc(-c3ccc(O)cc3)c(Nc3ccc4c(c3)OCO4)n2c1 | inactive
41 | COc1ccc(OCCCn2c(C)nc3cc(C)c(C)cc32)cc1 | inactive
42 | Cc1ccc(-c2nc3ccccn3c2Nc2c(C)cccc2C)o1 | inactive
43 | O=C(/C=C/Nc1ccccc1OC(F)(F)F)C(F)(F)F | inactive
44 | COc1cc(NC(=O)c2noc3c2CSc2ccccc2-3)cc(OC)c1OC | inactive
45 | COc1ccc(NC(=O)C2CCN(c3ccc(Sc4ccc(C)cc4)nn3)CC2)c(OC)c1 | inactive
46 | Cc1ccc(N)c(S(=O)(=O)O)c1 | inactive
47 | COc1ccc(Nc2ncc(C(=O)Nc3cc(C)ccc3OC)c3ccccc23)cc1 | inactive
48 | O=C(CCOc1ccccc1)N(Cc1cccnc1)c1nc2ccc(Cl)cc2s1 | inactive
49 | Cc1ccc(C2C=C(c3ccc(Cl)cc3)Nc3nc(NC(=O)CCC(=O)O)nn32)cc1 (stereo not given) | inactive
50 | CCOc1ccc(-c2cc(C)n3nc(C(=O)Nc4ccc(C)c(C)c4)cc3n2)cc1 | inactive

Row | SMILES | Potency
51 | CCOC(=O)Cn1c(=O)n(-c2ccccc2OC)c2nc(-c3cccc(F)c3)nc(C(N)=O)c21 | inactive
52 | COC(=O)c1sc(=S)n(-c2ccc(Cl)cc2)c1C | inactive
53 | CCc1cccc(C)c1Nc1c(-c2ccc(N(C)C)cc2)nc2ncccn12 | inactive
54 | O=C(C1CCC(Cn2c(=O)c3sccc3n(Cc3ccccc3F)c2=O)CC1)N1CCCCC1 (stereo not given) | inactive
55 | COc1ccccc1N1CCN(C(CNC(=O)C(=O)NCc2ccc(C)cc2)c2cccnc2)CC1 (stereo not given) | inactive
56 | COc1cc(OC)c(NC(=O)N2CC3CCCN3c3ccccc32)cc1Cl (stereo not given) | inactive
57 | Cc1cc(C)c(N)c(Cl)c1 | inactive
58 | CCOc1ccccc1NC(=O)Cn1c2ncccc2c(=O)n1-c1ccc(C)c(C)c1 | inactive
59 | COc1cccc(-c2nc(CS(=O)(=O)CC(=O)N3CCN(c4cc(C)ccc4C)CC3)c(C)o2)c1 | inactive
60 | CCc1ccccc1NC(=O)Cc1ccc(NC(=O)N2CCCCc3ccccc32)cc1 | inactive
61 | CCN(CC)c1cc(NC2CCCCC2)c2c3c(onc13)-c1ccccc1C2=O | inactive
62 | COc1ccc(C2Sc3ccccc3NC3=C2C(=O)c2ccccc23)c(OC)c1OC (stereo not given) | inactive
63 | CCOc1ccccc1N(CC)C(=O)c1cc2ccc3cccnc3c2[nH]1 | inactive
64 | COc1ccccc1N1CCN(CCCNC(=O)c2cnn(-c3ccccc3Cl)c2C2CCN(C(=O)OC(C)(C)C)CC2)CC1 | inactive
65 | Clc1cccc(-n2ncc3c(NCCc4ccccc4)ncnc32)c1 | inactive
66 | COc1cccc(Cn2c(SCc3ccc(C(=O)N4CCC(C)CC4)cc3)nc3ccncc32)c1 | inactive
67 | COc1cccc(NC(=O)CSc2cc(=O)n(C)c3ccc(Cl)cc23)c1 | inactive
68 | COc1cccc(N2CCN(S(=O)(=O)c3cc(Br)cc4c3N(C(=O)C3CC3)CC4)CC2)c1 | inactive
69 | CCCS(=O)(=O)c1c(Nc2ccccc2C)sc(C(=O)c2ccccc2)c1N | inactive
70 | COCCOC(=O)c1sc(=S)n(CCOC)c1N | 39.8 µM (active)
71 | Cc1cccc(N2CCN(C3=C(c4ccccc4)C(=O)c4ccccc43)CC2)c1C | inactive
72 | O=C(N/N=C/c1c(Cl)[nH]c2ccccc12)c1sc2ccccc2c1Cl | inactive
73 | COc1ccc(CNC(=O)c2ccc(NC(=O)N3CC4CCCN4c4ccccc43)cc2)cc1 (stereo not given) | inactive
74 | COc1ccc(C)cc1NC(=O)C(=O)NCCc1sc(-c2cccc(C)c2)nc1C | inactive
75 | O=C(c1ccc2c(c1)N(Cc1ccccc1)C(=O)c1ccccc1S2(=O)=O)N1CCC(Cc2ccccc2)CC1 | inactive

Row | SMILES | Potency
76 | COc1ccc(Cl)cc1-n1c(CCC(=O)O)ccc1-c1ccc(C)cc1 | inactive
77 | COc1cccc(-c2cc(C(=O)Nc3ccc(C)cc3)[nH]n2)c1 | inactive
78 | CCCn1c(NCc2ccc(N(CC)CC)cc2)nc2ccccc21 | inactive
79 | CCOc1ccccc1CNC(=O)Nc1cn(CC(C)C)c(=O)c2ccccc12 | inactive
80 | CCOC(=O)c1c(C)oc2nc(C)nc(N(CC(C)C)CC(C)C)c12 | inactive
81 | Cc1nc2ccn(Cc3cccs3)c(=O)c2cc1C(=O)NCc1ccc(Cl)cc1 | inactive
82 | Cc1ccc(NC(=O)c2oc3ccc(S(=O)(=O)N4CCCCC4)cc3c2C)cc1Cl | inactive
83 | Cc1nc2nc(NCc3cccc(Br)c3)[nH]n2c(=O)c1Cc1ccccc1 | inactive
84 | CCOCCCNC(=O)c1c(NC(=O)Cc2coc3ccc(C)cc23)sc2c1CCC2 | inactive
85 | CCOC(=O)N1CCc2c(sc(NCc3cccc(F)c3)c2C(=O)Nc2ccccc2OCC)C1 | inactive
86 | COc1ccc(C(F)(F)F)cc1NC(=O)c1sc2nc(-c3cccs3)ccc2c1N | inactive
87 | CCOc1cccc(CC(=O)N2CCc3c([nH]c4ccccc34)C2c2ccc(OC)cc2)c1OCC (stereo not given) | inactive
88 | COc1ccc(NC(=O)CSc2nc3ccccc3n2CC(=O)N2CCCCC2C)cc1 (stereo not given) | inactive
89 | Cc1ccccc1CS(=O)(=O)CC1Nc2ccc(C(=O)NCc3ccc(Cl)cc3)cc2NC1=O (stereo not given) | inactive
90 | Cc1cc(=O)n(CC(=O)Nc2cccc([N+](=O)[O-])c2)c(-n2nc(C)cc2C)n1 | inactive
91 | Cc1cccc(N2CCN(C(=O)c3cc4c(=O)oc5ccccc5c4s3)CC2C)c1 (stereo not given) | inactive
92 | CCOC(=O)c1ccc(N2C(=O)c3n[nH]c(-c4ccco4)c3C2c2ccc(O)cc2)cc1 (stereo not given) | inactive
93 | CCOc1cc(-c2nnc(SCC(=O)NC3CCCCC3)nc2-c2ccc(OC)c(OCC)c2)ccc1OC | inactive
94 | CCCCCCCCCCCCCCCC | inactive
95 | CC1CCN(S(=O)(=O)c2ccc3c(ccn3CCC(=O)NCc3ccc(N(C)C)cc3)c2)CC1 | inactive
96 | COc1ccc(C2=NC(c3ccncc3)=Nc3ccc(Br)cc3N2)cc1 | inactive
97 | Cc1ccc(CCNC(=O)c2ccc3c(c2)N(Cc2cc(C)ccc2C)C(=O)c2ccccc2S3=O)cc1 (stereo not given) | inactive
98 | CSc1ccccc1NC(=O)CCS(=O)(=O)c1nc(-c2cccs2)cc(C(F)(F)F)n1 | inactive
99 | Cc1ccc(Nc2nnc(-c3ccc(C)c(S(=O)(=O)N4CCCCC4)c3)c3ccccc23)cc1 | inactive
100 | O=C(Nc1cccc(-c2nc3ccccc3o2)c1)c1cccc(Br)c1 | inactive
